Results filed as inconclusive are left out. Values without a mark were called inactive. Active and inactive are the calls of the source. Calls come from the whole dose curve; as a rule, active = well fitted cell-killing curve with a large enough effect in the repeat runs; inconclusive = weak or mixed curves, or effect the other way; inactive = flat fitted curve, though single readings scatter.
experiment: cAMP Responsive Elements (CRE) small molecule antagonists, cell-based qHTS assay: qHTS cell viability counter screen (AID 2060913); settings: CRE-bla HEK293T viability, CellTiter-Glo luminescence, 5 h; series mostly up to 92.4 µM; viability change, negative = cytotoxic: at the top concentration; note: nearly all actives have a fitted effect of over 40% in size
Summary of the method: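 CRE-bla HEK293T cells were seeded in assay medium with 10% dialyzed FBS, incubated 18 hrs at 37 C, then exposed to compounds plus 0.25 uM final NKH477 for 3 hrs. Viability was read by CellTiter-Glo luminescence after 30 min, in the same wells.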
% is set by controls: 0 for no effect and ±100 for the full control effect; potency is the fitted concentration of half-maximal effect.

SMILES | viability change, negative = cytotoxic | Potency
O=C(Nc1ccc(Cl)c(Cl)c1)C1CC1 | -9.05% [at 42.5 µM] | –
N[C@H]1CN(c2c(F)cc3c(=O)c(C(=O)O)cn(C4C[C@H]4F)c3c2Cl)CC12CC2 (stereo not given in full) | -3.93% [at 42.5 µM] | –
CCC(O)C(C)(C)C (stereo not given) | -7.99% | –
C=COCC1CCC(COC=C)CC1 (stereo not given) | -3.6% | –
CN(C)CCCNCCCN | -7.43% | –
CCN(CC)CCCC(C)Nc1c2ccc(Cl)cc2nc2ccc(OC)cc12 (stereo not given) | -5.9% [at 42.5 µM] | –
C=CCOC(=O)COCCC(C)C | 8.85% | –
Cc1cccc(OCC(O)CNC(C)(C)C)c1C (stereo not given) | 10.6% [at 42.5 µM] | –
Oc1ccc(Cl)cc1Cc1cc(Cl)ccc1O | – | 50.8 µM (active)
Cc1ccc(S(=O)(=O)NC(=O)NN2CC3CCCC3C2)cc1 (stereo not given) | -1.19% [at 42.5 µM] | –
CCC(=O)OC(=O)CC | -12.6% | –
C=C[Si]1(C)O[Si](C)(C=C)O[Si](C)(C=C)O[Si](C)(C=C)O1 (stereo not given) | -0.399% | –
C/C=C/C=C/C=O | 7.74% | –
O=C(O)c1ccc(O)cc1 | – | inactive
CCCN(C1CCN(C(=O)C2CCNCC2)CC1)[C@@H]1CCc2ccc(OC)cc2C1 | -1.04% | –
COc1ccc2nc(NC(=O)Nc3ccccc3)sc2c1 | -8.66% [at 42.5 µM] | –
CC(Oc1cc(Cl)ccc1Cl)C(=O)O (stereo not given) | 2.71% | –
CC1CNCC(C)O1 (stereo not given) | -11.5% | –
COc1ccc(CCN(C)CCCC(C#N)(c2cc(OC)c(OC)c(OC)c2)C(C)C)cc1OC (stereo not given) | -2.68% [at 42.5 µM] | –
CCC(=O)OC(C)c1ccccc1 (stereo not given) | -2.37% | –

SMILES | viability change, negative = cytotoxic | Potency
COCCc1ccc(OCC2CO2)cc1 (stereo not given) | -0.92% [at 42.5 µM] | –
Cn1c(=O)c2[nH]c(Br)nc2n(C)c1=O | 6.35% [at 42.5 µM] | –
CC/C(C)=N/O | – | inactive
CCC(=O)/C=C/C1C(C)=CCCC1(C)C (stereo not given) | – | inactive
C=C(C)C(=O)OCCOCC | -0.872% | –
Cc1cc(C)c(C)c(C)c1 | 0.653% | –
NS(=O)(=O)c1cc2c(cc1C(F)(F)F)NC(Cc1ccccc1)NS2(=O)=O (stereo not given) | 1.05% [at 42.5 µM] | –
NCC(=O)O | -2.51% [at 18.9 µM] | –
NC(Cc1ccc(F)cc1)C(=O)O (stereo not given) | 19.3% [at 8.39 µM] | –
CN(C)c1ccc(SC#N)cc1 | -0.473% | –
CCOC(=O)NNc1ccc(N(CC)CC(C)O)nn1 (stereo not given) | 8.08% [at 42.5 µM] | –
Cc1c(N)c(=O)n(-c2ccccc2)n1C | -2.38% [at 42.5 µM] | –
Cc1cc(F)ccc1-c1cc(N2CC[C@@H](O)[C@H]2CO)ncc1N(C)C(=O)C(C)(C)c1cc(C(F)(F)F)cc(C(F)(F)F)c1 | – | 44.6 µM (active)
CC(C)(C)NC[C@H](O)COc1cccc2c1CCCC2=O | 5.86% [at 42.5 µM] | –
CCOC(=O)OC(C)OC1=C(C(=O)Nc2ccccn2)N(C)S(=O)(=O)c2ccccc21 (stereo not given) | -0.79% [at 42.5 µM] | –
CC(CO)CO | -0.845% | –
O=c1cc[nH]c(=S)[nH]1 | – | inactive
CCC(O)OCCCOC (stereo not given) | – | inactive
Cc1[nH]cnc1-c1ccc(Cl)cc1 | 0.591% [at 42.5 µM] | –
CCN1CCCC1CNC(=O)c1cc(S(N)(=O)=O)ccc1OC (stereo not given) | -9.08% | –

Reference: PubChem BioAssay (Tox21)
